# Assay results as given in the supplement of paper PMC8728848.
# Shown is part of a subset that was picked to be rich in the strongest signals.
# B1: BabA (Helicobacter pylori), O52269_HELPY (protein)
# chain: AEDDGFYMSAGYQIGEAAQMVKNTKGIQELSDNYENLSNLLTRYSTLNTLIKLSADPSAVNAARENLGASAKNLIGDTKNSPAYQAVLLAINAAVGFWNVVGYVTQCGGNANGQKSTSSTTIFNNEPGYRSTSITCSLNGHMPGYYGPMSIENFKKLNEAYQILQTALKNGLPALKENNGTVNVTYSYTCSGEGNDNCSLQTTGVTNQNNGTKTETQTIDGKSVTTTISSKVVDSQ
# Tests used:
# Experiment in all cases: glycan array binding signal (z-score within array); higher = stronger binding
# Conditions in all cases: glycan notation: IUPAC condensed, linker removed
# [1] = target: Fuc(a1-2)Gal(b1-3)GlcNAc(b1-2)Man(a1-3)[Fuc(a1-2)Gal(b1-3)GlcNAc(b1-2)Man(a1-6)]Man(b1-4)GlcNAc(b1-4)[Fuc(a1-6)]GlcNAc
# In short: (§1)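 Arrays were curated from the Consortium for Functional Glycomics database, 3228 in total, and kept only where the protein sequence was available. Binding is expressed as a within-array Z-score. This score was averaged across arrays of the same protein sequence at different concentrations or buffers and across linkers, and negative values can be read as non-binding.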
# [2] = target: Fuc(a1-2)Gal(b1-4)Fuc(a1-3)]GlcNAc(b1-2)Man(a1-3)[Fuc(a1-2)Gal(b1-4)[Fuc(a1-3)]GlcNAc(b1-2)Man(a1-6)]Man(b1-4)GlcNAc(b1-4)GlcNAc
# In short: as §1
# [3] = target: Fuc(a1-2)Gal(b1-4)Glc6S
# In short: as §1
# [4] = target: Fuc(a1-2)Gal(b1-4)GlcNAc(b1-3)[Fuc(a1-3)[Gal(b1-4)]GlcNAc(b1-6)]Gal(b1-4)Glc
# In short: as §1
# [5] = target: Fuc(a1-2)[Gal(a1-3)]Gal(b1-4)GlcNAc(b1-2)Man(a1-3)[Fuc(a1-2)[Gal(a1-3)]Gal(b1-4)GlcNAc(b1-2)Man(a1-6)]Man(b1-4)GlcNAc(b1-4)[Fuc(a1-6)]GlcNAc
# In short: as §1
# [6] = target: Fuc(a1-2)[GalNAc(a1-3)]Gal(b1-4)GlcNAc(b1-3)Gal(b1-4)GlcNAc(b1-3)Gal(b1-4)GlcNAc
# In short: as §1
# [7] = target: Fuc(a1-3)[Gal(b1-4)]GlcNAc(b1-6)[Gal(b1-3)GlcNAc(b1-3)]Gal(b1-4)Glc
# In short: as §1
# [8] = target: Fuc(a1-3)[GalNAc(b1-4)]GlcNAc6S
# In short: as §1
# [9] = target: Gal(b1-3)Gal(b1-4)GlcNAc(b1-2)Man(a1-3)[Gal(b1-3)Gal(b1-4)GlcNAc(b1-2)Man(a1-6)]Man(b1-4)GlcNAc(b1-4)GlcNAc
# In short: as §1
# [10] = target: Gal(b1-3)GalNAc(b1-4)[Neu5Ac(a2-3)]Gal(b1-4)Glc
# In short: as §1
# [11] = target: Gal(b1-3)GlcNAc(b1-3)Gal(b1-4)GlcNAc
# In short: as §1
# [12] = target: Gal(b1-4)Glc6S
# In short: as §1
# [13] = target: Gal(b1-4)GlcNAc(b1-2)Man(a1-3)[Gal(b1-4)GlcNAc(b1-2)Man(a1-6)]Man(b1-4)GlcNAc(b1-4)GlcNAc
# In short: as §1
# [14] = target: Gal(b1-4)GlcNAc(b1-2)Man(a1-3)[Gal(b1-4)GlcNAc(b1-2)Man(a1-6)]Man(b1-4)GlcNAc(b1-4)[Fuc(a1-6)]GlcNAc
# In short: as §1
# [15] = target: Gal(b1-4)GlcNAc(b1-3)Gal(b1-4)Glc
# In short: as §1
# [16] = target: Gal(b1-4)GlcNAc(b1-3)Gal(b1-4)GlcNAc(b1-2)Man(a1-3)[Gal(b1-4)GlcNAc(b1-3)Gal(b1-4)GlcNAc(b1-2)Man(a1-6)]Man(b1-4)GlcNAc(b1-4)GlcNAc
# In short: as §1
# [17] = target: Gal(b1-4)GlcNAc(b1-3)Gal(b1-4)GlcNAc(b1-3)Gal(b1-4)GlcNAc(b1-2)Man(a1-3)[Gal(b1-4)GlcNAc(b1-3)Gal(b1-4)GlcNAc(b1-3)Gal(b1-4)GlcNAc(b1-2)Man(a1-6)]Man(b1-4)GlcNAc(b1-4)GlcNAc
# In short: as §1
# [18] = target: Gal(b1-4)GlcNAc(b1-3)Gal(b1-4)GlcNAc(b1-3)Gal(b1-4)GlcNAc(b1-2)Man(a1-3)[Gal(b1-4)GlcNAc(b1-3)Gal(b1-4)GlcNAc(b1-3)Gal(b1-4)GlcNAc(b1-2)Man(a1-6)]Man(b1-4)GlcNAc(b1-4)[Fuc(a1-6)]GlcNAc
# In short: as §1
# [19] = target: Gal(b1-4)GlcNAc(b1-3)Gal(b1-4)GlcNAc(b1-3)Gal(b1-4)GlcNAc(b1-2)[Gal(b1-4)GlcNAc(b1-3)Gal(b1-4)GlcNAc(b1-3)Gal(b1-4)GlcNAc(b1-6)]Man(a1-6)[Gal(b1-4)GlcNAc(b1-3)Gal(b1-4)GlcNAc(b1-3)Gal(b1-4)GlcNAc(b1-2)Man(a1-3)]Man(b1-4)GlcNAc(b1-4)[Fuc(a1-6)]GlcNAc
# In short: as §1
# [20] = target: Gal(b1-4)GlcNAc(b1-3)Gal(b1-4)GlcNAc(b1-3)Gal(b1-4)GlcNAc(b1-3)Gal(b1-4)GlcNAc(b1-3)Gal(b1-4)GlcNAc(b1-2)Man(a1-3)[Gal(b1-4)GlcNAc(b1-3)Gal(b1-4)GlcNAc(b1-3)Gal(b1-4)GlcNAc(b1-3)Gal(b1-4)GlcNAc(b1-3)Gal(b1-4)GlcNAc(b1-2)Man(a1-6)]Man(b1-4)GlcNAc(b1-4)GlcNAc
# In short: as §1
# [21] = target: Gal(b1-4)GlcNAc(b1-3)Gal(b1-4)GlcNAc(b1-3)[Gal(b1-4)GlcNAc(b1-3)Gal(b1-4)GlcNAc(b1-6)]GalNAc
# In short: as §1
# [22] = target: Gal(b1-4)GlcNAc(b1-6)[Gal(b1-4)GlcNAc(b1-3)]GalNAc
# In short: as §1
# [23] = target: Gal3S4S(b1-4)GlcNAc
# In short: as §1
# [24] = target: Gal4S(b1-4)GlcNAc
# In short: as §1
# [25] = target: GalNAc(a1-3)GalNAc(b1-3)Gal(a1-4)Gal(b1-4)Glc
# In short: as §1
# [26] = target: GalNAc(b1-3)GalNAc
# In short: as §1
binder,measurement,setting,value
B1,glycan array binding signal (z-score),[1],-0.237
same,glycan array binding signal (z-score),[2],3.3
same,glycan array binding signal (z-score),[3],0.321
same,glycan array binding signal (z-score),[4],-0.3
same,glycan array binding signal (z-score),[5],-0.046
same,glycan array binding signal (z-score),[6],-0.054
same,glycan array binding signal (z-score),[7],0.017
same,glycan array binding signal (z-score),[8],-0.664
same,glycan array binding signal (z-score),[9],0.28
same,glycan array binding signal (z-score),[10],0.035
same,glycan array binding signal (z-score),[11],-0.811
same,glycan array binding signal (z-score),[12],-0.359
same,glycan array binding signal (z-score),[13],-0.732
same,glycan array binding signal (z-score),[14],0.092
same,glycan array binding signal (z-score),[15],-0.535
same,glycan array binding signal (z-score),[16],4.08
same,glycan array binding signal (z-score),[17],4
same,glycan array binding signal (z-score),[18],2.03
same,glycan array binding signal (z-score),[19],2.31
same,glycan array binding signal (z-score),[20],3.86
same,glycan array binding signal (z-score),[21],4.39
same,glycan array binding signal (z-score),[22],-0.568
same,glycan array binding signal (z-score),[23],0.144
same,glycan array binding signal (z-score),[24],0.875
same,glycan array binding signal (z-score),[25],-0.709
same,glycan array binding signal (z-score),[26],-0.807
